Laboratory results as given in the supplement of paper PMC6555819.

How the values were obtained:
Test in all cases: PBM binding z-score (relative to random genomic background probes); higher = stronger binding; sequences stand for … in GC…GCGATTGACAGCGTAGAATGAAGG
[1] = test system: PPARg:RXRa DBDmut IVT, anti-RXR (DBD mutation: RXRa K156A/R161A, NR concentration 270 nM, RXRa partner concentration 90 nM)
How it was run: (§1)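 On custom Agilent 4×180K arrays, double-stranded probes with 34-nt variable regions carried direct-repeat seeds, single-nucleotide variants, half-site ablations or random human genomic background. Ligand-free nuclear receptor dimers were applied for 1 h, and binding was read with antibodies against each partner (one per run). Binding z-scores come from regression-normalized fluorescence, with the random background probes as reference.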

[2] = test system: PPARg:RXRa IVT, anti-PPARg (NR concentration 270 nM, RXRa partner concentration 90 nM)
How it was run: as §1

[3] = test system: PPARg DBDmut:RXRa IVT, anti-PPARg (DBD mutation: PPARg1 K132A/R137A, NR concentration 270 nM, RXRa partner concentration 90 nM)
How it was run: as §1

[4] = test system: PPARg DBDmut IVT, anti-PPARg (DBD mutation: PPARg1 K132A/R137A, NR concentration 270 nM)
How it was run: as §1

[5] = test system: PPARg homodimer (NR concentration 180 nM)
How it was run: as §1

[6] = test system: PXR:RXRa (NR concentration 270 nM, RXRa partner concentration 90 nM)
How it was run: as §1

[7] = test system: PXR homodimer (NR concentration 270 nM)
How it was run: as §1

[8] = test system: RARa:RXR (NR concentration 270 nM, RXRa partner concentration 90 nM)
How it was run: as §1

[9] = test system: RARa homodimer (NR concentration 270 nM)
How it was run: as §1

[10] = test system: RARb:RXRa (NR concentration 270 nM, RXRa partner concentration 90 nM)
How it was run: as §1

[11] = test system: RARb homodimer (NR concentration 270 nM)
How it was run: as §1

[12] = test system: RARg:RXRa (NR concentration 270 nM, RXRa partner concentration 90 nM)
How it was run: as §1

[13] = test system: RARg homodimer (NR concentration 270 nM)
How it was run: as §1

[14] = test system: RXRa DBDmut IVT, anti-RXR (DBD mutation: RXRa K156A/R161A, NR concentration 90 nM)
How it was run: as §1

[15] = test system: RXRa homodimer (NR concentration 180 nM)
How it was run: as §1

[16] = test system: THRa:RXRa (NR concentration 90 nM, RXRa partner concentration 90 nM)
How it was run: as §1

[17] = test system: THRa homodimer (NR concentration 90 nM)
How it was run: as §1

[18] = test system: VDR:RXRa (NR concentration 270 nM, RXRa partner concentration 90 nM)
How it was run: as §1

[19] = test system: VDR homodimer (NR concentration 270 nM)
How it was run: as §1

Sequence | PBM binding z-score [1] | PBM binding z-score [2] | PBM binding z-score [3] | PBM binding z-score [4] | PBM binding z-score [5] | PBM binding z-score [6] | PBM binding z-score [7] | PBM binding z-score [8] | PBM binding z-score [9] | PBM binding z-score [10] | PBM binding z-score [11] | PBM binding z-score [12] | PBM binding z-score [13] | PBM binding z-score [14] | PBM binding z-score [15] | PBM binding z-score [16] | PBM binding z-score [17] | PBM binding z-score [18] | PBM binding z-score [19]
ATATGTAGGTTACCGGGTCATTCAGTTTGCGCAT | 8.02 | 8.28 | 6.4 | 4.2 | 3.3 | 4.35 | 9.95 | 4.52 | 0.996 | 2.76 | 3.18 | 3.85 | 2.52 | 1.45 | 4.15 | 3.37 | 2.38 | 5.56 | 4.17
CATAGTTGGTCAAGGTCACACACGCTATAGGTAC | 1.92 | 3.93 | 1.23 | 1.92 | 3.69 | 4.35 | 2.19 | 4.44 | 1.85 | 4.04 | 4.31 | 4.62 | 4.62 | 2.04 | 4.73 | 4.18 | 4.02 | 4.32 | 3.8
CCTTACGGGTCACGGTTATAGCACGGGTGGTACG | 3 | 4.79 | 0.0456 | -0.518 | 2.07 | 3.68 | -0.0861 | 4.84 | 0.629 | 4.37 | 3.58 | 5.47 | 5.06 | 0.501 | 6.44 | 3.28 | 0.418 | 3.87 | 1.26
CTTACTGGGCCAAAGGTCATTGATTCCAATGCTC | 7.41 | 8.39 | 2.55 | 2.05 | 5.08 | 5.66 | 2.72 | 7.06 | 1.85 | 4.62 | 4.58 | 5.97 | 4.91 | 1.99 | 6.68 | 3.36 | 0.898 | 4.77 | 2.79
AGTCAAAGTTCAGGACGAGGTAATGTAAAGCACG | -0.319 | 1.45 | -0.174 | 0.146 | 1.53 | 3.18 | 1.4 | 2.5 | 0.661 | 4.23 | 3.05 | 4.89 | 4.72 | 3.05 | 3.37 | 3.5 | 1.44 | – | 2.1
CCCACTGGGGCAAAGGTTACCATACTCAGTACGA | 5.25 | 7.1 | 0.141 | -0.557 | 1.73 | 2.41 | -0.111 | 3.81 | 0.0182 | 2.37 | 2.15 | 3.57 | 1.81 | -0.648 | 3.57 | 1.8 | -0.0576 | – | 0.129
CCTGCTAGTTCATGGTCAGCTAATCTACAGTATG | 0.644 | -0.0239 | -0.434 | -0.632 | -0.0541 | 0.563 | 0.0644 | 0.225 | -0.814 | 1.55 | 0.96 | 0.833 | 1.06 | 2.43 | 0.309 | 0.298 | -0.142 | 0.708 | 1.09
CCTAGATGGTCAGGAGGTCACACACCGGATATGA | 1.16 | 2.88 | 0.417 | 0.0962 | 3.94 | 4.14 | 1.76 | 4.94 | 2.24 | 3.54 | 4.09 | 5.06 | 4.28 | 0.392 | 4.73 | 3.5 | 2.26 | – | 2.68
GCTGCTCGGTCAACTGATGGTCAGCTAAAGCTCG | 0.634 | -0.00578 | -0.981 | -0.237 | -0.156 | -0.105 | -0.492 | 0.225 | -0.934 | 2.87 | 2.15 | 2.42 | 3.21 | -0.121 | -0.0356 | 0.0227 | -0.551 | -0.285 | -0.439
GCTGCTAGGTCAACTGATGGTCAGCTAGAGCTCG | 4.87 | 3.91 | -0.00234 | 0.522 | 0.71 | 1.55 | -0.557 | 2.21 | 0.274 | 4.28 | 3.68 | 5.23 | 5.53 | 1.73 | 2.87 | 3.1 | 1.07 | 1.5 | 0.0219
TAGCCTCGGTCATTCAGGGGCCAGTATAGAAAGC | -0.712 | 0.476 | 0.246 | -0.322 | 0.0789 | -0.0122 | -0.574 | 0.667 | -0.375 | 2.68 | 2.44 | 3.5 | 3.37 | -0.617 | 0.151 | 1.46 | -0.717 | – | -0.088
CCTACTGGGCCAAGGTCATAGATCAGTCAAAGCA | 3.5 | 4.88 | 0.145 | -0.588 | 2.21 | 3.28 | 0.536 | 4.12 | 0.339 | 3.23 | 3.17 | 3.62 | 2.88 | 0.741 | 3.51 | 3.38 | 2.25 | 2.87 | 1.92
GGTACGAGGGCAAAGTTGATAGCATCTGTCGACG | 2.41 | 3.4 | 0.0227 | -1.04 | 1.2 | 0.895 | 0.0381 | 1.42 | -0.085 | 2.33 | 1.13 | 2.05 | 1.83 | 2.49 | 1.7 | 1.33 | -0.0946 | – | 1.48
CCTAGTTGGTCAAGGTCTCACACGCTATAGGTAC | 1.7 | 1.75 | -0.0151 | 0.765 | 1.47 | 0.365 | 0.749 | 0.511 | 1.56 | 1.48 | 1.32 | 0.677 | 1.21 | 1.08 | 0.272 | 0.956 | 1.03 | – | 0.887
ACTCGGAGGACAAAGGTCAGAACTACGCCAGTGA | 0.613 | 3.35 | 0.492 | -0.388 | 4.36 | 3.9 | 0.428 | 4.98 | 2.66 | 4.04 | 3.96 | 5.75 | 4.61 | 1.08 | 4.75 | 3.28 | 0.786 | – | 0.984
